In the library only some 11% were active in any assay of this set; here they are far more common.
FLuc inh: inhibitors of firefly (Photinus pyralis) luciferase; AID 1347043; Potency, µM (top dose mostly 115 µM), hits mostly inhibitors; purified P. pyralis luciferase, luminescence, biochemical; 2.5% of 76,000 active; active = well fitted curve in the direction sought with a large enough effect; inconclusive = small, poorly fitted or top-dose-only effect, or another doubt; inactive = no such curve, though single readings can be large; an effect the other way counts as inactive or inconclusive; also: % is scaled to controls: 0 for no effect and ±100 for the full control effect; nearly all actives have a fitted effect of over 65% in size
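Purified P. pyralis luciferase (10nM final) in 50mM Tris acetate pH 7.5, 10mM Mg acetate, 0.01% Tween-20, 0.05% BSA with 10uM D-luciferin and 10uM ATP. Compounds titrated qHTS. Luminescence imaged on CCD.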
HEK293 tox: kills HEK 293 cells; 6.6% of 94,000 active; AID 1345083; Potency, µM (top dose mostly 115 µM), for the others: at the highest dose activity change, negative = cytotoxicity, hits mostly inhibitors; HEK 293 viability, ATP luminescence (CellTiter-Glo), 48-72 h; active = well fitted curve in the direction sought with a large enough effect; inconclusive = small, poorly fitted or top-dose-only effect, or another doubt; inactive = no such curve, though single readings can be large; an effect the other way counts as inactive or inconclusive; also: % is scaled to controls: 0 for no effect and ±100 for the full control effect; nearly all actives have a fitted effect of over 60% in size
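Cytotoxicity was scored by loss of ATP-coupled luminescence (CellTiter-Glo) in HEK 293 cells. Compound treatment ran 48 or 72 hr at 37 degree Celsius, 5% CO2, 95% humidity.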
NIH3T3 tox: kills NIH 3T3 cells; NIH 3T3 viability, CellTiter-Glo ATP luminescence, 48-72 h; Potency, µM (highest dose often 96.7 µM), without a hit: at the top dose activity change, negative = cytotoxicity, usual class: inhibitors; 4.3% of 94,000 active; AID 1345082; active = well fitted curve in the direction sought with a large enough effect; inconclusive = small, poorly fitted or top-dose-only effect, or another doubt; inactive = no such curve, though single readings can be large; an effect the other way counts as inactive or inconclusive; also: % is scaled to controls: 0 for no effect and ±100 for the full control effect; nearly all actives have a fitted effect of over 55% in size
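Cells were seeded at 400 per well, treated with pin-transferred compound, and kept 48 or 72 hr at 37 °C before CellTiter-Glo addition and luminescence imaging of cellular ATP.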
NPR1 antag: human Npr1 receptor antagonism. 1.6% of 76,000 active. Potency, µM (titrated, usually from 46.3 µM), inactives show at the highest dose activity change, negative = inhibition, hits mostly inhibitors. HEK293 hNpr1 GloSensor cGMP, ANP-stimulated luminescence. AID 1347048. P16066; also: % is scaled to controls: 0 for no effect and ±100 for the full control effect; nearly all actives have a fitted effect of over 60% in size
Target sequence (P16066 whole entry, looked up): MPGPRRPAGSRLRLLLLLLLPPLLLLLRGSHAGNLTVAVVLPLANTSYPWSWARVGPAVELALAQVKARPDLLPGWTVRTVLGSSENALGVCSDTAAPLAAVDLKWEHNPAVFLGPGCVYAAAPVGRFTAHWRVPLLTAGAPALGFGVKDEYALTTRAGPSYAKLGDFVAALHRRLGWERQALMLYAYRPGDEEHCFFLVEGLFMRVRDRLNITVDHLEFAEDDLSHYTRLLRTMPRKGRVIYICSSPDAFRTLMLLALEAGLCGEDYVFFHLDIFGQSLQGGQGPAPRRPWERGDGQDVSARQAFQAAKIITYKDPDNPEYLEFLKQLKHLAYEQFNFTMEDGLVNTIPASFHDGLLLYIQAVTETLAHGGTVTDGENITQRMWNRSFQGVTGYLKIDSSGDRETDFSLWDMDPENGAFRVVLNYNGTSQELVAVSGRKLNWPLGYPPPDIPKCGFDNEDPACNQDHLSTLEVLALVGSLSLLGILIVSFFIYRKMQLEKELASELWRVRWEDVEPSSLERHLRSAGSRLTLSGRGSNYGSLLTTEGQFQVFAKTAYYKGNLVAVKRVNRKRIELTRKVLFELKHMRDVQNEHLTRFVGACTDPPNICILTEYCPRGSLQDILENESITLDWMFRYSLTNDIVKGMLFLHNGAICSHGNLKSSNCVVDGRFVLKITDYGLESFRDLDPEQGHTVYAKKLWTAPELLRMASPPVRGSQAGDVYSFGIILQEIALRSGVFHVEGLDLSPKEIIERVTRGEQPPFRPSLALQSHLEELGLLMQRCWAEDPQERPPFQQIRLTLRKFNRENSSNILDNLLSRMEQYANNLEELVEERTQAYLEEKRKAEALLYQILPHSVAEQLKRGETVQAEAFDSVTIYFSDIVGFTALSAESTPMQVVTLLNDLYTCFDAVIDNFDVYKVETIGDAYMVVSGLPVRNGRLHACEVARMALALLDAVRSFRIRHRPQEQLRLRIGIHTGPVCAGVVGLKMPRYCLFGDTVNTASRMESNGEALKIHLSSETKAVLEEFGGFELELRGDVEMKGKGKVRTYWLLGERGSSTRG
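Compound pre-incubated 30 min at room temperature on GloSensor-loaded HEK293 cells stably carrying hNpr1 and the pGS-40F cGMP biosensor. Stimulation uses hNppA at 0.1 nM final; luminescence is taken at baseline and 20 min post-agonist.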
Npr1 antag conf: hNpr1 antagonism, confirmation assay. shares compounds with NPR1 antag. HEK293 hNpr1 cGMP GloSensor luminescence, ANP-stimulated. Potency, µM (highest dose often 57.6 µM), without a hit: top-dose activity change, negative = inhibition, hits mostly inhibitors. 76% of 1,400 active; also: nearly all actives have a fitted effect of over 70% in size
NPR2 antag: antagonizes human Npr2, subtype selectivity check; shares compounds with NPR1 antag; HEK293 hNpr2 GloSensor cGMP luminescence, CNP-stimulated; Potency, µM (titrated, usually from 57.6 µM), for the others: at the top dose activity change, negative = inhibition, most hits filed as inhibitors; 67% of 1,400 active; AID 1347046; also: nearly all actives have a fitted effect of over 70% in size
FLuc inh counter: inhibits firefly luciferase, false Npr1 antagonist flag; shares compounds with NPR1 antag; purified FLuc enzyme, luminescence, Km substrate; Potency, µM (series often up to 57.6 µM), for inactives: top-dose activity change, negative = inhibition, hits mostly inhibitors; 0.7% of 1,400 active; AID 1347047; active = well fitted curve in the direction sought with a large enough effect; inconclusive = small, poorly fitted or top-dose-only effect, or another doubt; inactive = no such curve, though single readings can be large; an effect the other way counts as inactive or inconclusive; also: 0% is about no effect
GloSensor cGMP: control cell line activity, Npr1 antagonist counter-screen; AID 1347051; shares compounds with NPR1 antag; Potency, µM (titrated, usually from 57.6 µM), inactives show at the top dose activity change, negative = inhibition, hits mostly inhibitors; HEK293 GloSensor cGMP, SNP-stimulated, luminescence; 69% of 1,400 active; also: % is scaled to controls: 0 for no effect and ±100 for the full control effect; nearly all actives have a fitted effect of over 70% in size
* = called active by the depositor; i = inactive; ? = inconclusive; . = no result shown; [ ] = remark or other dose. Unless noted, calls follow the shape of the full dose curve. Potency is read from the fitted curve at half-maximal effect.

SMILES | FLuc inh | HEK293 tox | NIH3T3 tox | NPR1 antag | Npr1 antag conf | NPR2 antag | FLuc inh counter | GloSensor cGMP
CCNc1cc(N2CCC(CCC(=O)NCC3CC3)CC2)ncn1 | i | ? | -4.5% | -4.3% | . | . | . | .
O=C(Nc1ccc(-c2nnc3n2CCCC3)cc1)c1cccc(Cl)c1 | i | ? | ? | -3.4% | . | . | . | .
COc1ccc(C(=O)N2CCN(C(=O)c3nc4cccnc4n(Cc4ccccc4OC)c3=O)CC2)cc1 | . | -29.3% | -19.9% | . | . | . | . | .
CC1CCN(C(=O)CCc2nc(C3CCCN3C(=O)NC(C)C)no2)CC1 (stereo not drawn) | . | -1.9% | -17.8% | . | . | . | . | .
c1cncc(Nc2cc3c(cn2)CN(CC2CCCCC2)CCN3)c1 | ? | ? | ? | 5.7%[70.6 µM] | . | . | . | .
O=C(Nc1cccc2ccccc12)O[C@@H]1CO[C@H]2[C@@H]1OC[C@@H]2Nc1nccc(-c2cccc(F)c2)n1 | i | 39.8µM* | ? | -22.3% | ? | ? | 5.8% | -27.4%
O=C(Nc1ccc(F)cc1)c1cc2n(n1)CC(c1ccc3c(c1)OCO3)OC2 (stereo not drawn) | i | ? | ? | 12.6µM* | 21.7µM* | 34.3µM* | -15.6% | ?
OCCOc1ccccc1CN1CCCC(N2CCN(c3ccccc3)CC2)C1 (stereo not drawn) | i | -5.1% | -16.5% | 0.0% | . | . | . | .
COc1ccc(CN2Cc3[nH]cnc3C[C@H]2C(=O)NCc2ccccc2)c2ccccc12 | i | 89.1µM* | ? | ? | ? | ? | 0.0%[86.2 µM] | -23.3%[86.2 µM]
CNC(=O)c1cc(C)nc2onc(C3CCCN(C(=O)N(C)C)C3)c12 (stereo not drawn) | . | -5.7% | i | . | . | . | . | .
COc1ccc(-c2ccccc2C(=O)N2CCC(NC(=O)c3cccnc3)CC2)nn1 | . | i | 2.2% | . | . | . | . | .
CCC1(CC)CC1C(=O)N1CCC2(CC1)Nc1ccccc1NC2=O (stereo not drawn) | i | ? | ? | ? | . | . | . | .
CC(C)NC(=O)N1CCCN(c2ccc3nnc(-c4ccccc4)n3n2)CC1 | . | 1.3% | -5.0% | . | . | . | . | .
COc1ccc(NC(=O)Cc2c[nH]c3ncc(-c4ccccc4)cc23)cn1 | i | ? | -27.1%[138 µM] | ? | ? | ? | -1.1%[86.2 µM] | -20.4%[86.2 µM]
Cc1nn(Cc2ccccc2)c(C)c1[C@@H]1C=C[C@@H](NS(=O)(=O)c2cccs2)C1 | i | ? | ? | ? | ? | ? | -2.2%[86.2 µM] | ?
COCc1noc(-c2ccc(N(C)CC3CC(=O)N(C(C)(C)C)C3)nc2)n1 (stereo not drawn) | i | ? | ? | 11.2µM* | 24.3µM* | ? | -1.2% | 21.7µM*
CCCc1ccc(S(=O)(=O)N(C)CC2CCOCC2)cc1 | i | ? | ? | ? | 24.3µM* | ? | 3.0% | 19.3µM*
CCOc1ccc(C(=O)N2CCN(c3cc(-c4ccc(Cl)cc4)[nH]n3)CC2)cc1 | i | ? | ? | 12.6µM* | 21.7µM* | 19.3µM* | -2.5% | 15.3µM*
CC(C)Oc1cccc(-c2nc(C(=O)NCc3ccco3)cs2)c1 | ? | ? | ? | -22.4% | . | . | . | .
O=C(c1ccccc1F)N1CCN(C(=O)c2nc3cccnc3n(Cc3ccccc3)c2=O)CC1 | . | 4.2% | -11.9% | . | . | . | . | .
O=C(Nc1ccc(Cl)cc1Cl)c1c[nH]c2cccnc12 | . | ? | ? | . | 21.5µM* | 13.5µM* | 0.959µM* | ?
CN(C)c1cccc(Oc2nnnn2[C@H]2CO[C@H]3[C@@H]2OC[C@@H]3NC(=O)c2ccccc2)c1 | i | ? | -29.5% | 12.6µM* | ? | ? | -2.9% | ?
COc1ccccc1-c1cc(C(=O)N(C)CC#N)c2cnn(C)c2n1 | . | -18.4% | -28.3% | . | . | . | . | .
COc1ccc(-c2noc(CC3CCN(C(=O)c4ccc(OC)nc4)CC3)n2)cc1 | i | ? | ? | 7.08µM* | 5.44µM* | 6.11µM* | 0.7% | 5.44µM*
O=C(c1ccc(Cl)cc1Cl)N1CCN(c2cc(-c3ccccc3)[nH]n2)CC1 | i | 20µM* | 31.6µM* | 10µM* | 13.7µM* | 19.3µM* | 1.0% | 13.7µM*
SMILES | FLuc inh | HEK293 tox | NIH3T3 tox | NPR1 antag | Npr1 antag conf | NPR2 antag | FLuc inh counter | GloSensor cGMP
CSc1ccc(-c2cccc(CN3CCC(NC(=O)C4CCCC4)CC3)c2)cc1 | . | 0.2% | -2.5% | . | . | . | . | .
OCC1(CCOc2ccccc2)CCCN(c2ncnc3sccc23)C1 (stereo not drawn) | i | ? | ? | 1.78µM* | 2.73µM* | 3.85µM* | -0.4% | 2.17µM*
O=C(Nc1ccc(Oc2ccccc2)cc1)O[C@@H]1CO[C@H]2[C@@H]1OC[C@@H]2NCC1CCCCC1 | i | ? | ? | ? | 21.7µM* | 17.2µM* | -1.1% | 21.7µM*
N#Cc1ccc(C(=O)N2CCN(c3cc(-c4ccc(Cl)cc4)[nH]n3)CC2)cc1 | i | ? | ? | 6.31µM* | 9.68µM* | 10.9µM* | 4.0% | 6.85µM*
CN(C)c1ccc(C(=O)NCC2CCN(c3cc(-c4ccc(Cl)cc4)[nH]n3)CC2)cc1 | i | ? | ? | ? | ? | ? | -29.5% | ?
Cc1ccc(-c2nnc3ccc(NCCN(C)C)nn23)nc1 | i | 0.1%[172 µM] | ? | -0.3%[70.6 µM] | . | . | . | .
COc1cccc(C(=O)NC2CCN(c3cc(C(F)(F)F)nc(C)n3)CC2)c1OC | i | ? | ? | ? | . | . | . | .
O=C(Nc1cccc(F)c1)c1cnc(-c2ccc(F)cc2)nc1-c1ccncc1 | i | 44.7µM* | ? | ? | ? | ? | 14.8% | ?
O=C(NCc1ccc(N2CCCC2)cc1)C1CCCN(c2cnn(Cc3ccccc3)c(=O)c2)C1 (stereo not drawn) | i | ? | ? | ? | ? | ? | -1.5% | ?
O=C(c1ccccc1)N1CCN(C(=O)c2nnn3c2COC(c2ccc(Cl)cc2)C3)CC1 (stereo not drawn) | i | ? | -8.1% | -15.7% | . | . | . | .

Bioassay records: PubChem, National Center for Advancing Translational Sciences (NCATS)
